About 860 (78%) of roughly 1,100 compounds were called active. Inconclusive results (about 19%) are left out. The call rests on the fitted dose curve; in most records, active means well fitted activation curve with a large enough effect; inconclusive means small, poorly fitted or top-dose-only effect; inactive means flat fitted curve, though single readings scatter. The set was probably picked from earlier hits. The list shows a part of the results.

The text below walks through data of PubChem BioAssay AID651593 (National Center for Advancing Translational Sciences (NCATS), 2012).
Potency means the concentration at half of the fitted maximal effect.

This assay is described as follows: qHTS of Nrf2 Activators: Hit Validation in Primary Assay. Further: nearly all actives have a fitted effect of over 70% in size. On activation: 0% is about no effect. The note with it: Nrf2/ARE reporter cell assay; Potency: activation; series mostly up to 46.1 µM; activation: at the top concentration. The source says: Many diseases have some form of oxidative stress injury and ties to inflammation, causing a host of problems for the patient. The antioxidant response element (ARE) plays an important role in alleviating the harmful effects of oxidative stress. The antioxidant response element (ARE) is a transcriptional regulatory element involved in the activation of genes coding for a number of antioxidant proteins and detoxifying enzymes. These enzymes work in concert to protect tissues from oxidative insults and chemical toxicities in human hepatocytes and immune cells. The protective effects of ARE activation are primarily triggered through Nrf2 (NF-E2-related factor) binding to and activating AREs. It is known that Nrf2 controls the production of over 250 antioxidant and detoxification proteins (Hu et al., 2006), thereby protecting tissues by increasing cellular antioxidant content and suppressing inflammatory signaling pathways. The transcription factor Nrf2 is a central link between oxidative chemicals, such as phenolic antioxidants and electrophilic compounds, and the activation of ARE. Nrf2 levels are constitutively low as a consequence of its interaction with Keap1, which targets its degradation (Zipper and Mulcahy, 2002). Electrophiles react with key cysteine residues in Keap1, releasing Nrf2 and allowing its translocation to the nucleus. Once within the nucleus, Nrf2 complexes with coactivators such as p300, and binds to the AREs to induce gene transcription of cytoprotective enzymes, resulting in the prevention of toxicity. Activation of Nrf2 protects tissues by increasing cellular antioxidant content and suppressing inflammatory signaling pathways. Identifying novel and potent Nrf2 activators by using the AREc32 cell line to detect ARE activation by small molecules will lead to the identification and development of probes to study protective pathways in multiple tissues. These specific probes are essential to study the ARE pathway, and eventually to determine whether this pathway does activate genes that could protect against a host of diseases, including cardiovascular diseases, obesity, diabetes, Alzheimer's, and Parkinson's disease.
This project's aim is to identify novel and potent Nrf2 activators by using the AREc32 cell line to detect ARE activation by small molecules, which will lead to the identification and development of probes to study the ARE pathway.
NIH Chemical Genomics Center [NCGC]
NIH Molecular Libraries Probe Centers Network [MLPCN]
Assay Submitter (PI): Curtis Klaassen, University of Kansas Medical Center
Quantification of ARE activation after compound treatment was measured by the Steady-Glo Luciferase (R) assay system (Promega) in AREc32_fluc stable cells. The Steady-Glo reagent acts by cell lysis and generation of a luminescent signal proportional to ARE activation, through the luciferase reporter in the AREc32 stable cell line. AREc32_fluc cells were harvested from T225 flask and resuspended in phenol red free OPTI-MEM medium with 5% FBS. Then 5 microL of 200,000 cells/mL resuspended cells were dispensed into each well of white, solid bottom, 1536-well tissue culture-treated plates using a Multidrop Combi dispenser. After overnight culture at 37 degrees C with 5% CO2, a total of 23 nL of compounds at 5 selected concentrations from the MLSMR/Sytravon or positive control (40 uM stock of CDDO-IM and 2 mM of tBHQ) in DMSO was transferred to each well of the assay plate using a pintool (Kalypsys, San Diego, CA), and the plates were further incubated at 37 degrees C with 5% CO2 for 24 hours. After that, 2 microL of Steady Glo luminescent substrate mix (Promega) was added to each well. The plate was incubated at room temperature for 30 minutes. The plates were measured on a ViewLux plate reader (PerkinElmer) with clear filter.
Turning to `Cc1ccccc1NC(=O)/C(C#N)=C/c1ccsc1`, the Potency is 4.11 µM (active). The same measure, in the same setting: then `CCOC(=O)c1c(NC(=O)/C=C/c2ccc(C)o2)sc(C)c1C`, with 3.26 µM (active). Same read-out and setting: to `Cc1ccc(S(=O)(=O)c2nc(S(C)(=O)=O)sc2N2CCCCC2C)cc1` (stereo not drawn) belongs 2.06 µM (active). As to `O=C(Nc1ccc(F)cc1)c1nsc(Cl)c1Cl`, the Potency is 1.64 µM (active). The same measure, in the same setting: to `O=C(CN1CCS(=O)(=O)CC1)N/N=C/c1cccc(C(F)(F)F)c1` belongs 2.31 µM (active).

Take `c1ccc(-c2cnc(-c3ccccc3)nn2)cc1`: the Potency was 13 µM (active). On the same count and under the same terms, to `c1ccc2c(-c3nc4ncccc4o3)cccc2c1` belongs 6.51 µM (active); to `CC(=O)Nc1ccc(S(=O)(=O)c2ccnc3cc(Cl)ccc23)cc1`, 14.6 µM (active); to `c1ccc(N=Nc2cn[nH]c2-c2ccco2)cc1`, 9.2 µM (active). On the same count and under the same terms, then `O=C(/C(C=Nc1ccc(F)cc1)=C(/O)c1ccco1)C(F)(F)F`, with 20.6 µM (active); and `Cc1cc(=O)oc2cc(NC(=O)c3ccccc3Cl)ccc12`, with 2.91 µM (active). For the compound `O=C1CC(C(=O)Nc2ccc(Cl)c(Cl)c2)S/C(=N\N=C\c2ccco2)N1` (stereo not drawn), the Potency was 0.731 µM (active).

Take `CN1CCN(C(=O)CCN2C(=O)/C(=C/c3cccc(Br)c3)SC2=S)CC1`: the Potency was 5.17 µM (active). Still for that read-out and setting: then `Cc1cccc2c(=O)n(C(=O)c3ccccc3)c(N)nc12`, with 1.03 µM (active); and `CCn1c(NC(=O)c2cccs2)nc2ccccc21`, with 5.17 µM (active); and `FC(F)(F)c1cc(-c2ccco2)nc(-n2nnc3ccccc32)n1`, with 2.59 µM (active). On the same count and under the same terms, to `Cc1cc(C)c2c(NC(=S)NC(=O)c3ccccc3)nn(C)c2n1` belongs 7.31 µM (active); to `O=C(Nc1ccc2c(c1)C(=O)NC2=O)c1ccccc1`, 20.6 µM (active); to `O=c1cc(-c2ccccc2Cl)oc2c(Br)ccc(O)c12`, 6.51 µM (active). Same read-out and setting: then `CCOc1ccccc1NC(=S)NC(=O)c1ccco1`, with 10.3 µM (active); and `CC(=O)N(/N=C1\Sc2ccccc2C1=O)c1ccccc1`, with 20.6 µM (active). For the compound `COc1ccccc1CNC(=O)COC(=O)c1cc(-c2ccco2)nc2ccccc12`, the Potency was 9.2 µM (active). Still for that read-out and setting: then `O=C1/C(=C\c2ccc(Cl)cc2)CCC1CNc1ccc(Cl)cc1` (stereo not drawn), with 3.66 µM (active); and `CC1=NC(=O)C(N=Nc2cccc(O)c2)N1c1ccccc1` (stereo not drawn), with 7.31 µM (active); and `O=c1oc2ccc(Cl)cc2nc1/C=C(\O)c1ccco1`, with 14.6 µM (active).

`CSc1nnc(-c2ccco2)c(-c2ccco2)n1`: the Potency is 11.6 µM (active). Consider `COC(=O)c1ccccc1NC(=O)/C=C/c1ccco1`, for which the Potency is 0.411 µM (active). Still for that read-out and setting: to `c1coc(-c2cnc3ccccc3n2)c1` belongs 5.17 µM (active); to `O=c1cc(COc2ccccc2[N+](=O)[O-])nc2sccn12`, 9.2 µM (active); to `O=C(Nc1nc(-c2ccncc2)cs1)c1ccco1`, 4.11 µM (active).

`CCc1ccc(/C=C/c2c([N+](=O)[O-])c(=O)n(C)c(=O)n2C)cc1`: the Potency is 11.6 µM (active).

In the case of `CCOc1c(Br)cc(C(N)=O)cc1OCc1ccccc1`, the “activation” value was 20.2% (inactive). Regarding `COc1ccc2oc3ccccc3c(=O)c2c1`, the Potency is 23.1 µM (active). As to `O=c1nc2c(O)cccn2c2c1c(=O)[nH]c1ccccc12`, the Potency was 2.31 µM (active).

On to `Cc1cccc2cc3c(nc12)-c1ccccc1C3=O`, for which the Potency is 10.3 µM (active).

`CS/C(=C\C(=O)c1ccco1)Nc1ccccc1Cl`: the Potency is 4.61 µM (active). In the case of `CCOc1ncccc1C(=O)NNC(=O)c1ccc(NS(=O)(=O)c2cccs2)cc1`, the Potency was 2.59 µM (active). As to `Cc1cc(NC(=O)C2CCCC2)nc2c1c(=O)oc1ccccc12`, the Potency was 2.31 µM (active). Take `CC(C)OC(=O)c1cn(-c2ccccc2)nc1-c1ccco1`: the Potency was 6.51 µM (active). The same measure, in the same setting: to `COc1ccc(C)c2sc(NC(=O)CCS(=O)(=O)c3ccccc3)nc12` belongs 4.11 µM (active); to `Cc1cccc(NC(=S)NC(=O)c2cccs2)n1`, 8.2 µM (active); to `COC(=O)C(=C/C=C/c1ccco1)C(=O)OC`, 9.2 µM (active). Still for that read-out and setting: to `Cc1ccc(C)c(-c2nnc(NC(=O)c3ccc([N+](=O)[O-])o3)o2)c1` belongs 2.91 µM (active); to `Cc1cc(C(=O)Nc2cc(Br)ccc2O)on1`, 13 µM (active). Still for that read-out and setting: then `O=c1cc(/C=C/c2ccccc2)oc2ccccc12`, with 2.31 µM (active); and `N/C(=N\OC(=O)c1ccccc1Cl)c1ccncc1`, with 9.2 µM (active); and `COc1ccc(OC)c(C=C2CCc3ccccc3C2=O)c1`, with 2.91 µM (active). With `Cc1cccc(NC(=O)C2CC(=O)N/C(=N/N=C/c3ccco3)S2)c1` (stereo not drawn), the Potency was 2.06 µM (active). On the same count and under the same terms, to `Cc1cc(C)c2oc(-c3ccc(C)c(NC(=O)/C=C/c4ccco4)c3)nc2c1` belongs 2.91 µM (active); to `COc1ccc(NC(=O)c2ccc([N+](=O)[O-])s2)c([N+](=O)[O-])c1`, 9.2 µM (active); to `Cc1ccc(O)c(NC(=O)c2cc([N+](=O)[O-])ccc2Cl)c1`, 2.91 µM (active). Turning to `Cn1c(=O)c2nc(-c3ccccc3)oc2c2ccccc21`, the Potency is 1.84 µM (active).

With `COc1cc(/C=C/c2ccc3cccc(O)c3n2)cc(OC)c1OC`, the “activation” value is 25.9% (inactive).

Take `C/C(=N\Nc1ccccn1)c1ccc(Br)s1`: the Potency was 7.31 µM (active). On the same count and under the same terms, then `COc1cc2c(c(Br)c1N)-c1cc(Br)c(N)cc1C2=O`, with 4.11 µM (active). Same read-out and setting: then `O=C(CN1CCN(Cc2ccccc2)CC1)N/N=C\C=C/c1ccco1`, with 20.6 µM (active). The same measure, in the same setting: then `Cc1cc(NC(=O)c2ccccc2)nc2c1c(=O)oc1ccccc12`, with 1.46 µM (active).

`Nc1nccc(/C=C/c2c(F)cccc2Cl)n1`: the Potency is 9.2 µM (active). On the same count and under the same terms, to `COc1ccc(O)c(-c2cc(-c3ccc(F)cc3)n[nH]2)c1` belongs 7.31 µM (active). On the same count and under the same terms, then `O=C(NCCc1ccccn1)c1c(-c2ccsc2)sc2ccccc12`, with 2.31 µM (active); and `Cn1c(=O)c2nc(NCc3ccccc3)sc2n(C)c1=O`, with 1.46 µM (active). On to `CC(C)CCn1c(O)c(N=Nc2ccccn2)c2ccccc21`, for which the Potency is 2.91 µM (active). In the case of `Cc1cc(C)c(C#N)c(OCC(=O)c2ccc(Br)cc2)n1`, the Potency is 4.61 µM (active).
